Data: PubChem BioAssay (NCATS)
Records with an inconclusive call do not appear. Activity calls are given as the source filed them. The call rests on the fitted dose curve; in most records, active means well fitted inhibition curve with a large enough effect; inconclusive means small, poorly fitted or top-dose-only effect; inactive means flat fitted curve, though single readings scatter.

How the values were obtained:
Assay in all cases: Cytotoxic Profiling of Annotated Libraries Using Quantitative High-Throughput Screening (AID 1296008); further: nearly all actives have a fitted effect of over 60% in size
Conditions in all cases: Five cell lines viability, CellTiter-Glo ATP luminescence, 48-72 h; max response: hits give low values
CRL-7250 = system: CRL-7250
Method in brief: (§1)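 Cytotoxicity was measured as CellTiter-Glo ATP luminescence, read after 10 min at room temperature. Compound treatment of the cells lasted 48 or 72 hr at 37 degrees Celsius in a qHTS format.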

HaCat = system: HaCat
Method in brief: as §1

KB-3-1 = system: KB-3-1
Method in brief: as §1

NIH3T3 = system: NIH3T3
Method in brief: as §1
On the % scale 0 is the no-effect control and ±100 the full control effect; potency means the concentration at half of the fitted maximal effect.

SMILES | max response (CRL-7250) | max response (HaCat) | max response (KB-3-1) | max response (NIH3T3) | outcome (CRL-7250) | outcome (NIH3T3) | Potency (KB-3-1) | outcome (KB-3-1)
O=[N+]([O-])c1cn2c(n1)OC[C@@H](OCc1ccc(-c3ccc(OC(F)(F)F)cc3)nc1)C2 | 2.36% (inactive) | -7.6% (inactive) | -0.53% (inactive) | -0.0728% (inactive) | – | – | – | –
O=C(C(Cc1cccc(C(F)(F)F)c1)NS(=O)(=O)c1cc(F)c2c(c1)CCNC2)N1CCCC1 (stereo not given) | -1.14% (inactive) | -1.4% (inactive) | -6.26% (inactive) | 1.31% (inactive) | – | – | – | –
Nc1nc2c(s1)CCN(Cc1ccc(Cl)cc1)CC2 | – | -24.3% (inactive) | 6.96% (inactive) | 0.621% (inactive) | inactive | – | – | –
CN(C)c1ccnc2sc3c(=O)n(N4CCCCCC4)cnc3c12 | -8.13% (inactive) | 1.16% (inactive) | 7% (inactive) | 4.09% (inactive) | – | – | – | –
C/C=C(\C)C(=O)OC1C(C)C2(O)C(C=C(CO)CC3(O)C(=O)C(C)=CC32)C2C(C)(C)C12OC(C)=O (stereo not given) | -19.7% (inactive) | -5.6% (inactive) | 3.13% (inactive) | -6.06% (inactive) | – | – | – | –
CCCCc1ccc(NS(=O)(=O)c2ccc(F)cc2)cc1 | – | -1.98% (inactive) | 4.06% (inactive) | – | inactive | inactive | – | –
CC(C)=CCCC1(C)C2CCC1(C)C(O)C2 (stereo not given) | -2.07% (inactive) | -23% (inactive) | -23.6% (inactive) | 0.907% (inactive) | – | – | – | –
C[C@@H]1O[C@@H](O[C@H]2[C@@H](OC(=O)[C@]34CCC(C)(C)CC3C3=CCC5[C@@]6(C)C[C@H](O)[C@H](O[C@@H]7O[C@H](CO)[C@@H](O)[C@H](O)[C@H]7O[C@@H]7OC[C@@H](O)[C@H](O)[C@H]7O)[C@@](C)(C(=O)O)C6CC[C@@]5(C)[C@]3(C)CC4)OC[C@H](O)[C@@H]2O)[C@H](O)[C@H](O)[C@H]1O[C@@H]1OC[C@@H](O)[C@H](O)[C@H]1O (stereo not given in full) | 4.52% (inactive) | -2.16% (inactive) | – | 1.11% (inactive) | – | – | 2.45 µM (active) | –
C/C=C(\C)C(=O)OC1C(C)C2(O)C(C=C(CO)CC3(O)C(=O)C(C)=CC32)C2C(C)(C)C12OC(=O)C(C)C (stereo not given) | -36% (inactive) | -1.92% (inactive) | -0.0958% (inactive) | 1.03% (inactive) | – | – | – | –
COc1cc(OC)c2c(=O)[nH]c(-c3cc(C)c(OCCO)c(C)c3)nc2c1 | -10.3% (inactive) | 1.79% (inactive) | – | -22% (inactive) | – | – | – | inactive
CC1(C=O)CCCC2(C)C1CCC13CC(CO)C(CCC12)C3 (stereo not given) | – | 3.29% (inactive) | 7.38% (inactive) | -4.47% (inactive) | inactive | – | – | –
NS(=O)(=O)c1ccc(N2N=C(c3ccccc3)CC2c2ccccc2)cc1 (stereo not given) | -0.316% (inactive) | 4.65% (inactive) | -12.2% (inactive) | 2.93% (inactive) | – | – | – | –
C[C@@]12C(=O)N(c3ccc(C(=O)Nc4cccc5cccnc45)cc3)C(=O)[C@@H]1[C@@H]1C=C[C@H]2C1 | -9.69% (inactive) | -0.616% (inactive) | -11.1% (inactive) | – | – | inactive | – | –
c1cc(-c2cnn3cc(-c4ccc(N5CCNCC5)cc4)cnc23)c2cccnc2c1 | – | 0.937% (inactive) | – | -2.87% (inactive) | inactive | – | 4.11 µM (active) | –
NS(=O)(=O)c1ccc(N2CCN(CC[C@@H]3OCCc4ccccc43)CC2)cc1 | -8.79% (inactive) | -12.7% (inactive) | -10.3% (inactive) | -0.981% (inactive) | – | – | – | –
CC(C)/C=C1\NC(=O)C(C(C)C)n2c1nc1ccccc1c2=O (stereo not given) | 2.92% (inactive) | -9.75% (inactive) | -2.24% (inactive) | -0.19% (inactive) | – | – | – | –
CCOc1ccc(-n2c([C@@H](C)N(Cc3cccnc3)C(=O)Cc3ccc(OC(F)(F)F)cc3)nc3ncccc3c2=O)cc1 | 0.299% (inactive) | -4.53% (inactive) | 4.98% (inactive) | -0.198% (inactive) | – | – | – | –
COc1cc(C(C)=O)c(OC)c2c1OC(C)(C)C=C2 | – | -6.75% (inactive) | – | – | inactive | inactive | – | inactive
CCC[C@H](N[C@H]1CCc2cc(F)cc(F)c2C1)C(=O)Nc1cn(C(C)(C)CNCC(C)(C)C)cn1 | 4.72% (inactive) | -2.54% (inactive) | -17.7% (inactive) | -10.9% (inactive) | – | – | – | –
Cn1c(SCC(=O)N2CCC[C@H]2C(=O)Nc2ccccc2-c2ccccc2)nc2ccccc21 | – | -3.91% (inactive) | 7.08% (inactive) | -3.15% (inactive) | inactive | – | – | –
